RE007 growth inh – less growth of the S. pombe RE007 Vpr strain | S. pombe RE007 Vpr strain, BacTiter-Glo ATP luminescence, 24 h | Potency, µM (doses to about 92.2 µM), hits mostly inhibitors | 360,000 compounds, 0.21% hits | AID 651644; active = well fitted falling curve with a large enough effect; inconclusive = small, poorly fitted or top-dose-only effect; inactive = no such curve, though single readings can be large or run the other way; note: nearly all actives have a fitted effect of over 50% in size
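Fission yeast RE007 carrying one integrated HIV-1 vpr copy, seeded at OD 0.01 in PMG+AL medium with 23 nL pinned compound. Grown 24 h at 30 degrees; viability read by BacTiter-Glo luminescence after 5 min.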
NS1 function inh – blocks influenza NS1 protein function; Potency, µM (top dose mostly 46.1 µM); 270,000 compounds, 0.4% hits; note: actives are rising curves; nearly all actives have a fitted effect of over 50% in size
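S. cerevisiae expressing influenza A NS1, grown in glucose, washed, then diluted 1:100 into pH 6.0 -URA galactose medium with 23 nl compound. Growth recovery read as OD600; NS1-free strain serves as control.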
Pf growth 96h – inhibits malaria parasite growth, 96 h; P. falciparum luciferase reporter growth, 96 h; Potency, µM (titrated, usually from 28.7 µM), usual class: inhibitors; 320,000 compounds, 6.9% hits; AID 504834; active = well fitted inhibition curve with a large enough effect; inconclusive = small, poorly fitted or top-dose-only effect, or another doubt; inactive = no such curve, though single readings can be large or run the other way
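Plates of compound plus infected erythrocytes (2% hematocrit, 0.05% parasitemia final) incubate 96 hours, 37 C, 5% CO2. Detection reagent added; reduced luminescence from the parasites' luciferase reporter flags inhibition.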
Pf growth 48h – P. falciparum growth inhibition at 48 hours (one generation) | P. falciparum luciferase growth in erythrocytes, 48 h | Potency, µM (highest dose often 28.7 µM), most hits filed as inhibitors | 310,000 compounds, 5.9% hits | AID 504832; active = well fitted inhibition curve with a large enough effect; inconclusive = small, poorly fitted or top-dose-only effect, or another doubt; inactive = no such curve, though single readings can be large or run the other way
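Parasite viability was followed by luminescence of a genomically integrated firefly luciferase. Cultures held 0.1% parasitemia at 2% hematocrit (final), incubated under 5% CO2 at 37 C.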
SARS PLP yeast – inhibitors of SARS-CoV papain-like protease in yeast; S. cerevisiae expressing SARS-CoV PLpro, growth rescue; Potency, µM (highest dose often 32.9 µM), most hits filed as activators; 330,000 compounds, 0.19% hits; note: nearly all actives have a fitted effect of over 55% in size
A number is an active result; i = inactive; ? = inconclusive; nt = no result given; ! = not confirmed by another sample; [ ] = dose if it differs, or a comment. Hits are enriched below; roughly 9.5% of the tested compounds scored in any of these assays. Unless noted, calls come from the whole dose curve.

SMILES	RE007 growth inh	NS1 function inh	Pf growth 96h	Pf growth 48h	SARS PLP yeast
Nc1ncnc2c1ncn2[C@@H]1O[C@H](COP(=O)(O)OP(=O)(O)OP(=O)(O)OP(=O)(O)OC[C@@H]2O[C@H](n3cnc4c(N)ncnc43)[C@@H](O)[C@@H]2O)[C@H](O)[C@H]1O	nt	i	nt	nt	nt
Cc1cccc2cc3c(nc12)SC(=NCC1CCCO1)N(Cc1ccco1)C3 (stereo not drawn)	i	i	i	4.15µM	i
CCCCNc1nccnc1-c1cccc(C=O)c1	i	nt	nt	nt	nt
COc1ccc(CCN(C)C2CC(=O)N(c3ccccc3)C2=O)cc1OC (stereo not drawn)	6.3µM	i	i	?	i
CCCOC(=O)c1ccccc1O	nt	nt	i	i	nt
CC1(C)CC(=O)C2=C(C1)Oc1ncn(Cc3ccco3)c(=N)c1C2c1ccccc1 (stereo not drawn)	i	i	6.57µM	?	i
NC(=O)c1cn(C2OC(CO)C(O)C2O)c2ncnc(N)c12 (stereo not drawn)	i	i	0.117µM	0.104µM	i
NC(N)=NC(=O)Cc1c(Cl)cccc1Cl	i[18.4 µM]	i	1.9µM!	?	i
Nc1nonc1C(=O)NCCNCc1ccccc1OCc1ccccc1F	i	i	i[5.75 µM]	i	i
Cc1cccc(C)c1NC(=O)C1(C)CN(S(C)(=O)=O)CC(=O)N1CCc1ccccc1F (stereo not drawn)	i	nt	nt	nt	nt
NNC(=O)c1ccc2[nH]c3c(c2c1)CCCC3	i	nt	i	i	i
O=C(CCNC(=O)C1CCN(S(=O)(=O)c2ccc(F)cc2)CC1)NC1CC1	i	i	i	i	i
CCN(CC)CCN(C(=O)c1ccc2c(c1)CCCC2)c1nc2ccc(C)cc2s1	i	i	?	13µM	i
Cc1cc([N+](=O)[O-])nn1CC(=O)NCc1nc2ccccc2[nH]1	i	nt	?	i	i
COc1ccc(Cl)cc1C(=O)NC(=S)Nc1ccccc1N1CCOCC1	i	i	?	?	i
Oc1ccc2c3c1O[C@H]1[C@@H](O)CC[C@@]4(O)C(C2)N(CC2CCC2)CCC314 (stereo partly drawn)	nt	i	3.38µM	?	nt
COc1ccc(/C=C2\CCC(C3CCCC3)C2=O)cc1 (stereo not drawn)	i	i	?	i	i
COc1ccccc1/C=C/C(=O)c1cc(Br)ccc1OC(=O)c1ccco1	i	nt	nt	nt	nt
Cc1c(-c2ccccc2)[n+](=O)c2c(n1[O-])CCCC2	i	i	i	i	i
Cc1nc(N2CCN(c3ccccn3)CC2)c2c(C)c(C(=O)Nc3ccccc3F)sc2n1	i	nt	?	6.6µM	i
CNS(=O)(=O)c1ccc2nc(NC(=O)c3ccc(N4C(=O)CCC4=O)cc3)sc2c1	i	i	3.7µM	?	i
CC(=O)N1c2ccc(S(=O)(=O)N3CCCC3)cc2CC1C(=O)NCc1ccccc1F (stereo not drawn)	i	i	?	i	i
Cc1cc(C)n(C(=O)CNC(=O)c2ccc(Cl)cc2Cl)n1	i	i	i	i	i
Nc1nonc1C(=O)NCCNCc1cc(Br)ccc1OCc1ccccc1F	i	i	?	3.3µM	i
O=C(C[n+]1cc(Br)cc2ccccc21)c1ccc(Cl)cc1	i	i	13.1µM	?	i
SMILES	RE007 growth inh	NS1 function inh	Pf growth 96h	Pf growth 48h	SARS PLP yeast
Cc1cc(C)c(C)c(S(=O)(=O)N2CCC(C(=O)NC3=NCCS3)CC2)c1C	i	nt	?	?	i
COc1ccc(NS(=O)(=O)c2ccc(F)c(F)c2F)cc1S(=O)(=O)N1CCOCC1	i	nt	i	?	i
CCCCNC(=O)C(NC(=O)c1ccc(-c2ccccc2)cc1)C(=O)c1ccccc1 (stereo not drawn)	i	nt	nt	nt	nt
Clc1cccc(-c2nn3c(Cn4cnc5ccccc54)nnc3s2)c1	i	i	i	13µM	i
COc1cc(C(=O)Nc2ccc3nc4n(c(=O)c3c2)CCCCC4)cc(OC)c1OC	i	i	2.62µM	i	?
Cc1nn(-c2ccccc2)c(C)c1/C=N/Nc1nc2ccccc2[nH]1	i	?	?	0.59µM	i
CN(Cc1ccccc1)Cc1nc2c(c(=O)n(C)c(=O)n2C)n1Cc1ccc(F)cc1	i	i	12µM	12µM	i
CCCCc1nnc(NC(=O)CSCc2cc(=O)n3cc(C)sc3n2)s1	i	i	?	i	i
CCN1C(=NCC(C)C)N[C@@H](c2ccccc2)[C@H](C(=O)OC)[C@H]1C	nt	i	?	i	i
Clc1cccc(-c2nnc(-c3ccccc3)o2)c1	20µM	i	i	i	i
Cc1ccc(C(=O)OCC(=O)Nc2ccc3c(c2)OCO3)c(O)c1	i	nt	i	i	i
COC(=O)c1ccc(NC(=O)CSc2nnc(COc3ccccc3)n2C)cc1	i	i	i	8.3µM	i
Cc1ccc(CSCC(=O)Nc2ccccc2C(=O)O)cc1	i	i	2.08µM	i	i
CCC1CCCCN1CCCNC(=O)CNC(=O)c1nn(-c2ccc(OC)c(Cl)c2)c(=O)c2ccccc12 (stereo not drawn)	i	i	?	5.22µM	i
C[C@@H](NC(=O)c1[nH]cnc1C(=O)Nc1cccc(Cl)c1)c1ccccc1	i	nt	?	?	i
COCCNC(=O)C1CCCN(C(=O)c2sc(-c3ccccc3)nc2C)CC1 (stereo not drawn)	i	nt	nt	nt	nt
Cc1ccc(CSCC(=O)Nc2ccc(N3CCOCC3)cc2N2CCOCC2)cc1	i	nt	?	5.22µM	i
CC(C)(C)OC(=O)N1CCC(c2c(C(=O)N3CCN(C(=O)c4ccco4)CC3)cnn2-c2ccc(F)cc2)CC1	i	i	i	?	i
CC(=O)Nc1ccc(S(=O)(=O)N2CCN=C2c2ccccc2)cc1	i	i	14.7µM	i	i
Cc1nc(N2CCN(c3ccccn3)CC2)c2c(C)c(C(=O)Nc3ccc(F)cc3Cl)sc2n1	i	i	i	?	i
CC1CCCCN1CCNc1nc(=S)[nH]c2ccccc12 (stereo not drawn)	i	i	2.33µM	i	i
CCOC(=O)COc1ccccc1/C=N/O	i	i	i	i	i
CCOC(=O)c1c(NC(C)=O)sc(/C(C)=N/Nc2ccc(C(=O)O)cc2)c1C	i	i	i	i	i
O=C(O)c1ccc(/C=N\N=C2c3ccccc3-c3ccccc32)cc1	nt	i	nt	nt	nt
CN(Cc1ccccc1)C(=O)c1ccc([N+](=O)[O-])o1	i	i	i	9.3µM	i
O=C(Nn1c(SCc2ccc(F)cc2)nc2ccsc2c1=O)c1ccccc1	i	i	13µM	i	i
CC(C)c1ccc(S(=O)(=O)/N=C2\C=C(NS(=O)(=O)c3ccccc3)C(=O)c3ccccc32)cc1	?	i	i	i	i
O=C(NCCCNc1ccc([N+](=O)[O-])cc1)C(F)(F)F	i	i	i	i	i
Nc1nc(SCc2ccc(Cl)cc2Cl)nc2nc3c(cc12)CCCC3	i	i	13.1µM	8.28µM	i
